Among the test systems are K-562 leukemia; MALME-3M melanoma; MDA-MB-231 breast; RXF 393 renal; SF-268 CNS; SF-295 CNS; SF-539 CNS; UACC-257 melanoma; M14 melanoma; HCT-15 colon; HT29 colon; SNB-75 CNS; SNB-19 CNS; U251 CNS; PC-3 prostate; SK-MEL-28 melanoma; SK-MEL-2 melanoma; UACC-62 melanoma; SK-MEL-5 melanoma; LOX IMVI melanoma.
What all share (test): NCI-60 one-dose screen, 48 h (100 = growth as untreated, 0 = no growth, -100 = all killed)
Common to all, as to settings: 10 µM unless noted

About 83,000 compounds went through this panel and 20% of them were active in at least one assay; those are over-represented in the sample as a whole.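 In brief: 96-well plates, 48 h treatment, single concentration, percent growth endpoint.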 A number with no mark means an inactive call. Calls of active or inactive are those of the source. Rule for the calls: active = growth percent below 10; inactive = the rest.

The source of these data is PubChem BioAssay (NCI).

For the compound `O=C1[C@H]2Cc3c([nH]c4ccccc34)[C@@H](c3ccc(Br)cc3)N2C(=O)CN1C1CCN(Cc2ccccc2)CC1`, the growth is -28.2% (active) with K-562 leukemia; 62.2% with MALME-3M melanoma; 49% in the test with MDA-MB-231 breast; 42.7% in the test on RXF 393 renal; 37.5% in the test with SF-268 CNS; 32.4% in the test on SF-295 CNS. In addition, the growth in the test with SF-539 CNS was 65.4%; with UACC-257 melanoma, 53.3%; with M14 melanoma it was 35.8%; with HCT-15 colon, 15.8%; with HT29 colon, -30.9% (active); with SNB-75 CNS it was 51.1%. In addition, the growth is 47.8% in the test with SNB-19 CNS; 32.3% in the test with U251 CNS; 17% with PC-3 prostate; 70.3% in the test on SK-MEL-28 melanoma; 28.8% in the test with SK-MEL-2 melanoma.
Regarding `Cn1c(SCC(=O)c2cccs2)nc2ccccc2c1=O`, the growth is 78.5% with K-562 leukemia; 102% in the test with MALME-3M melanoma; 88.2% in the test with MDA-MB-231 breast; 107% in the test on RXF 393 renal; 92.7% in the test on SF-268 CNS; 107% in the test with SF-295 CNS. In addition, the growth with SF-539 CNS was 94.6%; in the test on UACC-257 melanoma it was 93.4%; with M14 melanoma, 97.8%; in the test with HCT-15 colon, 91.1%; with HT29 colon, 106%; with SNB-75 CNS, 88.7%. Besides, the growth in the test on SNB-19 CNS is 102%; in the test on U251 CNS, 97.5%; in the test on PC-3 prostate it was 90.3%; with UACC-62 melanoma, 92.6%; in the test with SK-MEL-28 melanoma it was 105%; with SK-MEL-2 melanoma, 98%.
In the case of `CC1=C(C)C(=O)C(Nc2ccccc2)=C(Cl)C1=O`, the growth with K-562 leukemia was 15.9%; in the test with MALME-3M melanoma, 108%; in the test with MDA-MB-231 breast it was 15.4%; with RXF 393 renal, 96.8%; in the test with SF-268 CNS, 95.4%; with SF-295 CNS it was 102%. The growth with SF-539 CNS was 95.4%; in the test with UACC-257 melanoma it was 90.3%; in the test with M14 melanoma it was 95.9%; in the test with HCT-15 colon, 94.2%; in the test on HT29 colon it was 99.1%; with SNB-75 CNS it was 65.4%. The growth was 88.8% in the test on SNB-19 CNS; 84.3% in the test with U251 CNS; 73.9% in the test on PC-3 prostate; 90.3% in the test with UACC-62 melanoma; 106% in the test on SK-MEL-28 melanoma; 85.5% in the test with SK-MEL-2 melanoma.
Take `Cc1ccc2ccc3ccc(C)nc3c2n1.Cc1ccc2ccc3ccc(C)nc3c2n1.Oc1c(Cl)cc(Cl)c2ccc(CN3CCCCC3)nc12.[Ru]`: the growth was -85.1% (active) in the test on MALME-3M melanoma; -84% (active) in the test with MDA-MB-231 breast; -84.1% (active) in the test with RXF 393 renal; -54.8% (active) in the test on SF-268 CNS; -84.2% (active) with SF-295 CNS; -88.2% (active) in the test on SF-539 CNS. For the same compound, the growth with UACC-257 melanoma was -69.4% (active); in the test with M14 melanoma, -94.1% (active); in the test on HCT-15 colon, -81.3% (active); in the test on HT29 colon it was -61.7% (active); with SNB-75 CNS, -71% (active); in the test with SNB-19 CNS it was -86.4% (active). For the same compound, the growth in the test with U251 CNS was -54.5% (active); in the test with PC-3 prostate, -82.6% (active); in the test with SK-MEL-5 melanoma it was -97.9% (active); with LOX IMVI melanoma, -91.2% (active); in the test with SK-MEL-28 melanoma, -89.9% (active); in the test with SK-MEL-2 melanoma it was -83.1% (active).
As to `O=C(N/N=C/c1ccc([N+](=O)[O-])o1)c1[nH]c2ccc(Br)cc2c1-c1ccccc1`, the growth is 3.51% (active) in the test on K-562 leukemia; 23% in the test on MALME-3M melanoma; -2.79% (active) with MDA-MB-231 breast; 50.1% with RXF 393 renal; 24.8% in the test with SF-268 CNS; 21.3% with SF-295 CNS. Also, the growth is 4.34% (active) in the test with SF-539 CNS; 37.5% in the test on UACC-257 melanoma; -35.4% (active) with M14 melanoma; 9.3% (active) in the test with HCT-15 colon; 17.7% with SNB-75 CNS; 22% with SNB-19 CNS. In addition, the growth with U251 CNS is 13.3%; with PC-3 prostate, 16.2%; with SK-MEL-5 melanoma, -84% (active); in the test with UACC-62 melanoma, 6.4% (active); in the test on SK-MEL-28 melanoma, 55.9%; with SK-MEL-2 melanoma, -12.4% (active).
In the case of `CC1=C(C)C(=O)C(Nc2cccc(C(F)(F)F)c2)=C(Cl)C1=O`, the growth is 3.78% (active) in the test on K-562 leukemia; 94.4% in the test with MALME-3M melanoma; 19% with MDA-MB-231 breast; 97.8% in the test with RXF 393 renal; 94.3% with SF-268 CNS; 96.2% with SF-295 CNS. In addition, the growth with SF-539 CNS is 93.4%; in the test on UACC-257 melanoma, 78.5%; in the test with M14 melanoma it was 85.2%; with HCT-15 colon it was 65.7%; with SNB-75 CNS it was 66.5%; in the test on SNB-19 CNS, 92.4%. Further, the growth is 79% in the test with U251 CNS; 64.4% with PC-3 prostate; 80.2% in the test on UACC-62 melanoma; 98.3% in the test on SK-MEL-28 melanoma; 85.8% with SK-MEL-2 melanoma.
With `CC(=O)Oc1ccccc1C(=O)Nc1cc(C(C)C)ccc1C`, the growth with K-562 leukemia was 7.45% (active); with MALME-3M melanoma, -6.69% (active); in the test on MDA-MB-231 breast, 7.22% (active); with RXF 393 renal, -2.41% (active); in the test with SF-268 CNS, 19.8%; in the test on SF-295 CNS, 11.3%. For the same compound, the growth was 15.6% in the test on SF-539 CNS; -9.44% (active) in the test on UACC-257 melanoma; 33.2% in the test with M14 melanoma; 14% in the test with HCT-15 colon; 26.1% in the test with SNB-75 CNS; 17.5% in the test with SNB-19 CNS. The growth is 10.1% with U251 CNS; 22.1% in the test on PC-3 prostate; -31.9% (active) with SK-MEL-5 melanoma; 16.9% with UACC-62 melanoma; 12.4% in the test with LOX IMVI melanoma; 18% with SK-MEL-28 melanoma. Moreover, the growth with SK-MEL-2 melanoma was -22.9% (active).
For `O=C(N/N=C/c1ccc(Br)s1)c1[nH]c2ccc(Br)cc2c1-c1ccccc1`, the growth in the test with K-562 leukemia was 7.72% (active); in the test with MALME-3M melanoma, 55.1%; in the test on MDA-MB-231 breast, 4.67% (active); in the test on RXF 393 renal it was 60%; with SF-268 CNS, 37.2%; in the test with SF-295 CNS, 14.8%. The growth was 0.701% (active) with SF-539 CNS; 57.2% with UACC-257 melanoma; 2.05% (active) in the test with M14 melanoma; 12.4% in the test on HCT-15 colon; 39.5% in the test with SNB-75 CNS; 31.3% with SNB-19 CNS. Also, the growth in the test with U251 CNS was 24.4%; in the test on PC-3 prostate, 28.8%; in the test on SK-MEL-5 melanoma, -27.3% (active); in the test on SK-MEL-28 melanoma, 63.1%; in the test on SK-MEL-2 melanoma, 18.7%.
In the case of `OC1CCN(CCCOc2c3ccccc3nc3c2oc2ccc(Cl)cc23)CC1`, the growth is 3.22% (active) in the test on K-562 leukemia; 1.25% (active) in the test on MALME-3M melanoma; 17% with MDA-MB-231 breast; -10.8% (active) with RXF 393 renal; 22.8% in the test on SF-268 CNS; 8.74% (active) with SF-295 CNS. Further, the growth in the test on SF-539 CNS was 14.6%; in the test on UACC-257 melanoma it was 23.6%; in the test on M14 melanoma, -4.12% (active); with HCT-15 colon, 10.1%; in the test on SNB-75 CNS it was 21%; in the test with SNB-19 CNS, 21.8%. For the same compound, the growth in the test on U251 CNS was 21.7%; in the test with PC-3 prostate, 8.35% (active); with SK-MEL-5 melanoma it was 26.6%; in the test with UACC-62 melanoma, -19.5% (active); with LOX IMVI melanoma, -73.8% (active); with SK-MEL-28 melanoma, 24.9%. Besides, the growth in the test on SK-MEL-2 melanoma was 14%.
Consider `COc1cc(/C=C/C(=O)c2cc(OC)c(OC)c(OC)c2)ccc1OCc1ccccc1`, for which the growth with K-562 leukemia is 10.2%; in the test on MALME-3M melanoma it was 63.1%; in the test with MDA-MB-231 breast it was 47.7%; in the test on RXF 393 renal it was 75%; with SF-268 CNS, 43.3%; with SF-295 CNS it was 50.8%. The growth was 8.77% (active) in the test with SF-539 CNS; 68.9% in the test with UACC-257 melanoma; 65.7% in the test with M14 melanoma; 13.3% in the test with HCT-15 colon; 13% with SNB-75 CNS; 34% with SNB-19 CNS. Besides, the growth in the test on U251 CNS is 13.6%; with PC-3 prostate it was 40.1%; in the test on SK-MEL-5 melanoma it was 63.2%; with UACC-62 melanoma, 38.8%; in the test on SK-MEL-28 melanoma it was 78.8%.
For `CCOC(=O)c1c(Nc2ccccc2)nn2c(N)c(C#N)c(-c3ccccc3)nc12`, the growth was 48.5% in the test with K-562 leukemia; 96% in the test on MALME-3M melanoma; 63.9% with MDA-MB-231 breast; 68.3% with RXF 393 renal; 87.4% in the test with SF-268 CNS; 81.3% with SF-295 CNS. Also, the growth in the test with SF-539 CNS was 82.2%; with UACC-257 melanoma, 111%; in the test on M14 melanoma, 89%; in the test on HCT-15 colon, 52.4%; with SNB-75 CNS, 86.1%; in the test with SNB-19 CNS it was 89.4%. For the same compound, the growth in the test with U251 CNS is 74.6%; in the test on PC-3 prostate it was 76.5%; with SK-MEL-5 melanoma, 86.8%; in the test with UACC-62 melanoma, 83.4%; in the test on SK-MEL-28 melanoma it was 99.4%.
